Structures are written as SMILES. Values joined by “and” are separate entries in the source; they are usually repeats but may differ in a detail not shown here. Equal entries are not always repeated. A structure can be active in one record and inactive in another. Active and inactive are the calls of the source. The calls were made as follows: active = hit-call score of the fitted dose curve at least 0.9, where 1 is the maximum; inactive = score below 0.9.

The nature of experiment [1]: BSK_LPS_PGE2: BioMAP Diversity Plus: LPS Assay for Prostaglandin E2 (PGE2) Biomarker Activity (AID 2283082).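 As to AC50: secreted prostaglandin E2 measured by ELISA in LPS-stimulated co-culture.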 To be noted: primary human HUVEC with PBMC; actives raise or lower the signal. The method in brief:
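HUVEC plus PBMC co-culture stimulated with LPS; secreted PGE2 quantified by ELISA 24 h after chemical dosing. Activity fitted bidirectionally against DMSO as negative control and baseline; parallel SRB total-protein staining served as cytotoxicity check.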

Read-out in experiment [2]: Tissue Factor, F3 (gene 2152)
Description: BSK_LPS_TissueFactor: BioMAP Diversity Plus: LPS Assay for Tissue Factor Biomarker Activity (AID 2283084). To be noted: primary human HUVEC with PBMC; actives raise or lower the signal. An outline of the steps:
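Human umbilical vein endothelial cells co-cultured with peripheral blood mononuclear cells were dosed and stimulated with LPS. Cell-surface CD142 was quantified by ELISA at 24 h. Activity was fitted bidirectionally against DMSO baseline.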

Read-out in experiment [3]: Vascular cell adhesion molecule 1 (VCAM1), VCAM1 (gene 7412)
The experiment is described as follows: BSK_LPS_VCAM1: BioMAP Diversity Plus: LPS Assay for Vascular cell adhesion molecule 1 (VCAM1) Biomarker Activity (AID 2283086). Conditions: primary human HUVEC with PBMC; actives raise or lower the signal. An outline of the steps:
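Human umbilical vein endothelial cells co-cultured with peripheral blood mononuclear cells under LPS stimulation were exposed to test chemical for 24 h. VCAM-1 levels were then measured by ELISA, with bidirectional curve fitting relative to DMSO as negative control and baseline.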

Read-out in the next experiment: CD38, CD38 (gene 952)
Description: BSK_SAg_CD38: BioMAP Diversity Plus: SAg Assay for CD38 Biomarker Activity (AID 2283087). To be noted: primary human HUVEC with PBMC; actives raise or lower the signal. The method in brief: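 Fluorescence ELISA of cell-surface CD38 served as the read-out, with either increase or decrease fitted against DMSO controls. Cells were a human umbilical vein endothelium plus PBMC co-culture under SEB/TSST-1 stimulation, measured 24 h after dosing.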

Read-out in another experiment: CD40, CD40 (gene 958)
The experiment is described as follows: BSK_SAg_CD40: BioMAP Diversity Plus: SAg Assay for CD40 Biomarker Activity (AID 2283088). To be noted: primary human HUVEC with PBMC; actives raise or lower the signal. An outline of the steps:
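Human umbilical vein endothelial cells co-cultured with PBMC; CD40 levels measured by ELISA with fluorescence read-out 24 h after chemical dosing. Gain or loss of signal fitted bidirectionally against DMSO baseline.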

Read-out in the next experiment: CD69, CD69 (gene 969)
The experiment is described as follows: BSK_SAg_CD69: BioMAP Diversity Plus: SAg Assay for CD69 Biomarker Activity (AID 2283089).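 As to AC50: cell surface CD69 protein quantified by ELISA with fluorescence detection.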 Conditions: primary human HUVEC with PBMC; actives raise or lower the signal. The method in brief: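 Endothelial/PBMC co-culture; chemical added; 24 h incubation; CD69 ELISA with fluorescence detection; bidirectional fit vs DMSO.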

Read-out in experiment [4]: Monocyte Chemoattractant Protein-1 (MCP1), CCL2 (gene 6347)
Description: BSK_SAg_MCP1: BioMAP Diversity Plus: SAg Assay for Monocyte Chemoattractant Protein-1 (MCP1) Biomarker Activity (AID 2283090). To be noted: primary human HUVEC with PBMC; actives raise or lower the signal. An outline of the steps: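 MCP-1 levels in the endothelial–PBMC SAg co-culture were quantified by ELISA at 24 h post-dosing; both increases and decreases versus DMSO scored. Cytotoxicity monitored by SRB total protein in parallel cultures.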

Read-out in experiment [5]: E-selectin (Homo sapiens) (UniProt P16581)
The experiment is described as follows: BSK_SAg_Eselectin: BioMAP Diversity Plus: SAg Assay for Eselectin Biomarker Activity (AID 2283091). Conditions: primary human HUVEC with PBMC; actives raise or lower the signal. The method in brief: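 HUVEC co-cultured with PBMC, compound dosed then read at 24 h; E-selectin measured by ELISA. Activity fitted bidirectionally against DMSO as negative control and baseline.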

Read-out in experiment [6]: Monokine induced gamma interferon (MIG), CXCL9 (gene 4283)
Description: BSK_SAg_MIG: BioMAP Diversity Plus: SAg Assay for Monokine induced gamma interferon (MIG) Biomarker Activity (AID 2283092). To be noted: primary human HUVEC with PBMC; actives raise or lower the signal. An outline of the steps:
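Measures CXCL9 protein by ELISA in a human vascular primary-cell co-culture (umbilical vein endothelium with PBMC) 24 h after chemical addition. Activity is scored up or down from the DMSO control.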

Experiment [7] is described as follows: BSK_SAg_PBMCCytotoxicity: PBMC Cytotoxicity Assessment in the BioMAP Diversity Plus: SAg Assay (AID 2283093).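 Also: PBMC viability measured as Alamar Blue reduction fluorescence at 546/580 nm; fitted both ways against DMSO so a hit may be loss or gain of signal.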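 As to AC50: PBMC superantigen activated with SEB plus TSST-1 one hour after compound addition.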 To be noted: primary human HUVEC with PBMC. An outline of the steps:
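HUVEC/PBMC co-culture; PBMC exposed to chemical 1 h before SEB and TSST-1 activation (20 ng/mL each), incubated 90 h, then Alamar Blue 6 h, fluorescence 546/580 nm. Bidirectional fit versus DMSO baseline.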

Read-out in experiment [8]: Interleukin-8 (IL8), CXCL8 (gene 3576)
The experiment is described as follows: BSK_SAg_IL8: BioMAP Diversity Plus: SAg Assay for Interleukin-8 (IL8) Biomarker Activity (AID 2283094). To be noted: primary human HUVEC with PBMC; actives raise or lower the signal. An outline of the steps:
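Human umbilical vein endothelial cells co-cultured with peripheral blood mononuclear cells; IL-8 measured by ELISA 24 h after chemical dosing. Bidirectional concentration-response fitting used DMSO as negative control and activity baseline.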

Experiment [9] can be described thus: BSK_SAg_Proliferation: Cell Proliferation Assessment in the BioMAP Diversity Plus: SAg Assay (AID 2283095).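 Also: relative cell number as total protein by SRB absorbance in sub-confluent culture.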 Conditions: primary human HUVEC with PBMC. The method in brief: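 Human umbilical vein endothelial cells co-cultured with peripheral blood mononuclear cells; total protein measured by sulforhodamine B staining (0.1% SRB after 10% TCA fixation), absorbance at 560 nm, at 96 h. Bidirectional fit against DMSO baseline.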

Experiment [10] in a line: BSK_SAg_SRB: Viability Assessment in the BioMAP Diversity Plus: SAg Assay (AID 2283096).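 Also: cells read one day after compound addition; hits may be either gain or loss of signal compared with DMSO.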 To be noted: primary human HUVEC with PBMC. The method in brief:
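Human umbilical vein endothelial cells co-cultured with PBMC, read 24 h after compound dosing. Total protein measured by sulforhodamine B staining (0.1% SRB after 10% TCA fixation, absorbance 560 nm); bidirectional fit versus DMSO baseline.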

Read-out in experiment [11]: Tumor necrosis factor (Homo sapiens) (UniProt P01375)
The experiment is described as follows: BSK_LPS_TNFa: BioMAP Diversity Plus: LPS Assay for Tumour Necrosis Factor alpha (TNFa) Biomarker Activity (AID 2283085). Conditions: primary human HUVEC with PBMC; actives raise or lower the signal. The method in brief:
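Human umbilical vein endothelial cells co-cultured with PBMC were exposed to test chemical and TNFa measured by ELISA 24 h after dosing. Bidirectional curve fitting was done relative to DMSO as negative control and baseline.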

Read-out in experiment [12]: Macrophage colony-stimulating factor (MCSF), CSF1 (gene 1435)
Description: BSK_LPS_MCSF: BioMAP Diversity Plus: LPS Assay for Macrophage colony-stimulating factor (MCSF) Biomarker Activity (AID 2283083). Conditions: primary human HUVEC with PBMC; actives raise or lower the signal. An outline of the steps:
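Human umbilical vein endothelial cells co-cultured with peripheral blood mononuclear cells were exposed to compound for 24 h. M-CSF levels were measured by ELISA, and bidirectional curve fitting used DMSO as the negative control and baseline.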

Sequence of E-selectin (Homo sapiens) (P16581 whole entry, looked up): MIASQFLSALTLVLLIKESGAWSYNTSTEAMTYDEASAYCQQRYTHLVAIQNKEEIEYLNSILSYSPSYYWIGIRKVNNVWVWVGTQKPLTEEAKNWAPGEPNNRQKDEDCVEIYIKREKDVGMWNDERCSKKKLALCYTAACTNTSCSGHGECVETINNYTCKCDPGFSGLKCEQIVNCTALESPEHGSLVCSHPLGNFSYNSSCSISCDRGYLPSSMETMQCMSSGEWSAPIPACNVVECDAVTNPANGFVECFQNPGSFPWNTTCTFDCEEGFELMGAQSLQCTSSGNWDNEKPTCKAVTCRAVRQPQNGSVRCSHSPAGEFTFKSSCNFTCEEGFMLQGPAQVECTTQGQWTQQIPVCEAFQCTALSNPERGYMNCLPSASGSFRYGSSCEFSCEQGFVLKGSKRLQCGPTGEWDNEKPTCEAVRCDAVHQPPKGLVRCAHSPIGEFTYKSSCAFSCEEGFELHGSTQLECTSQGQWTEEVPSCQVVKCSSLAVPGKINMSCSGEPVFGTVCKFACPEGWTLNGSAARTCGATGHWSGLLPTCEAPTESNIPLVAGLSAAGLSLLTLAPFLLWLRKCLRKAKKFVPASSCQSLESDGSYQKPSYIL
Sequence of Tumor necrosis factor (Homo sapiens) (P01375 whole entry, looked up): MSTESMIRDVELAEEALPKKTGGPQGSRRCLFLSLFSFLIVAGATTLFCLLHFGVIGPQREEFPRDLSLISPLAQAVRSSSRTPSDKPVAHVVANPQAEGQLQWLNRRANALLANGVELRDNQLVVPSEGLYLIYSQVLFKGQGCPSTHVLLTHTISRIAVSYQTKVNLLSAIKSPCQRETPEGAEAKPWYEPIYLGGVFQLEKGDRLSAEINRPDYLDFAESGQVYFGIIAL

What is called AC50 is the concentration giving half of the maximal activity seen. For the compound `CCCCCCCCCCCCCCCC(=O)OC/C=C(C)/C=C/C=C(C)/C=C/C1=C(C)CCCC1(C)C`, the outcome is “inactive” in experiment [1]; “inactive” in [2]; “inactive” with CD40, CD40 (gene 958); “inactive” in experiment [4]; “inactive” in experiment [5]; “inactive” in [6]. The result in experiment [7], in experiment [8] and in experiment [10] was inactive. Further, the concentration at half-maximal activity (AC50) is 20 µM (active) in experiment [3]; 3.97 µM (active) with CD38, CD38 (gene 952); 20 µM (active) with CD69, CD69 (gene 969); 20 µM (active) in experiment [9].

As for `O=C1c2ccccc2C(=O)c2c(O)ccc(O)c21`, the AC50 in experiment [1] is 233 nM (active); in experiment [2], 3.52 µM (active); with CD38, CD38 (gene 952), 13.1 µM (active); in experiment [5] it was 1.21 µM (active); in experiment [7] it was 14.4 µM (active); in [8], 3.15 µM (active). Also, the AC50 in experiment [9] is 16.5 µM (active). Moreover, the outcome in [3] is “inactive”; with CD40, CD40 (gene 958), “inactive”; with CD69, CD69 (gene 969), “inactive”; in experiment [4] it was “inactive”; in experiment [6], “inactive”; in [10] it was “inactive”.

`O=CN1CCOCC1`: the outcome in experiment [1] is “inactive”; in experiment [2], “inactive”; in [3] it was “inactive”; with CD38, CD38 (gene 952), “inactive”; in the experiment with CD40, CD40 (gene 958), “inactive”; with CD69, CD69 (gene 969), “inactive”. Besides, the outcome in [4], in experiment [5], in [6], in experiment [7], in [8] and in experiment [9] was inactive. For the same compound, in experiment [10], the result was inactive.

For `CCOC(=O)C(C#N)=C(c1ccccc1)c1ccccc1`, the AC50 is 6.95 µM (active) and 2.79 µM (active) in experiment [1]; 20 µM (active) in experiment [4]; 29.8 µM (active) in experiment [5]; 1.24 µM (active) in experiment [7]; 20 µM (active) in experiment [8]; 14.1 µM (active) in experiment [9]. Moreover, the outcome is “inactive” in experiment [2]; “inactive” in experiment [11]; “inactive” in experiment [3]; “inactive” with CD38, CD38 (gene 952); “inactive” in the experiment with CD40, CD40 (gene 958); “inactive” with CD69, CD69 (gene 969). Also, the result in experiment [4], in [5], in experiment [6], in experiment [7], in experiment [8] and in [9] was inactive. In addition, in experiment [10], the result was inactive.

As to `CN(c1nccc(=O)[nH]1)C1CCN(c2nc3ccccc3n2Cc2ccc(F)cc2)CC1`, the outcome in experiment [1] is “inactive”; in experiment [2] it was “inactive”; in experiment [3], “inactive”; with CD38, CD38 (gene 952), “inactive”; in the experiment with CD40, CD40 (gene 958) it was “inactive”; with CD69, CD69 (gene 969), “inactive”. Also, the result in experiment [4], in experiment [5], in experiment [6], in experiment [7], in experiment [8] and in [9] was inactive. Also, in [10], the result was inactive.

Regarding `Cc1cc(CCC(=O)OCCOCCOCCOC(=O)CCc2cc(C)c(O)c(C(C)(C)C)c2)cc(C(C)(C)C)c1O`, the outcome is “inactive” in experiment [1]; “inactive” in [12]; “inactive” in [2]; “inactive” in experiment [3]; “inactive” with CD38, CD38 (gene 952); “inactive” in the experiment with CD40, CD40 (gene 958). Moreover, the outcome in the experiment with CD69, CD69 (gene 969) is “inactive”; in [4], “inactive”; in [5], “inactive”; in experiment [6] it was “inactive”; in experiment [8], “inactive”. For the same compound, the AC50 in experiment [7] is 25.2 µM (active); in experiment [9] it was 25.3 µM (active); in experiment [10] it was 32.2 µM (active).

Turning to `COc1ccc(CCN2CCC(Nc3nc4ccccc4n3Cc3ccc(F)cc3)CC2)cc1`, the outcome is “inactive” in experiment [1]; “inactive” in experiment [2]; “inactive” in [3]; “inactive” with CD40, CD40 (gene 958); “inactive” in [4]; “inactive” in experiment [5]. Besides, the outcome in experiment [6] was inactive. Also, the concentration at half-maximal activity (AC50) is 5 µM (active) in the experiment with CD38, CD38 (gene 952); 5 µM (active) in the experiment with CD69, CD69 (gene 969); 6.91 µM (active) in [7]; 2.39 µM (active) in experiment [8]; 6.38 µM (active) in experiment [9]; 5 µM (active) in experiment [10].

The values above are taken from PubChem BioAssay (EPA / NIEHS).
